The values that follow come from PubChem BioAssay (EPA / NIEHS).

A word on the AC50: it is the concentration giving half of the maximal activity seen.

Molecules are shown by their SMILES. Records with an inconclusive call do not appear. Calls of active or inactive are those of the source. How the source made its calls, unless noted: active means hit-call score of the fitted dose curve at least 0.9, where 1 is the maximum; inactive means score below 0.9.

The target in test [1] is Paired box protein Pax-6 (Homo sapiens) (UniProt P26367). Briefly: ATG_Pax6_CIS: Attagene CIS-FACTORIAL HepG2 Assay for human Paired Box 6 (PAX6) (AID 2282956). Conditions: HepG2 CIS-FACTORIAL PAX6 reporter transcription, RNA readout; actives raise or lower the signal. The essentials: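 HepG2 cells transiently transfected with cis-promoter-driven multiplexed reporter units sensing endogenous transcription factor activity; 24 h chemical exposure. Reporter mRNA quantified by RT-PCR, 6-FAM labelling, HpaI digestion and capillary electrophoresis; bidirectional fit versus DMSO baseline.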
Paired box protein Pax-6 (Homo sapiens), sequence (P26367 whole entry, looked up): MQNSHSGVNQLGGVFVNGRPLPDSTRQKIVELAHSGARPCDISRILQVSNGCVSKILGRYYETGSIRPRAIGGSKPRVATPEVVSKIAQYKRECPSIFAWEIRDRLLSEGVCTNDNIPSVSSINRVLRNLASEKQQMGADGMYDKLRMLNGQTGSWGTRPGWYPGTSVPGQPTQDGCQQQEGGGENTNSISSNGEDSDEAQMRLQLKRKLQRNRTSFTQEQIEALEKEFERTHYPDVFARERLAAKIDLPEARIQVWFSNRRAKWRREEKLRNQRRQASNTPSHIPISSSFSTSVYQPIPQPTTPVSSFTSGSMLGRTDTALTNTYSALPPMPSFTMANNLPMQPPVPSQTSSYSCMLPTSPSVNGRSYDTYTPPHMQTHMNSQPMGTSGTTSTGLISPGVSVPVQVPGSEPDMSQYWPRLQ

Test [2] can be described thus: ATG_PXRE_CIS: Attagene CIS-FACTORIAL HepG2 Assay for human Pregnane X Receptor Element (PXRE) (AID 2282957). Conditions: HepG2 Attagene CIS-FACTORIAL PXRE reporter, mRNA; actives raise or lower the signal. In outline: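 Transfect HepG2 with MRTUs (cis promoter elements); dose chemical, incubate 24 h; isolate RNA, RT with oligo(dT), PCR, 6-FAM label, HpaI cut, CE. Gain/loss fit vs DMSO.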

Test [3] in a line: ATG_PPRE_CIS: Attagene CIS-FACTORIAL HepG2 Assay for human Peroxisome Proliferator-activated Response Element (PPRE) (AID 2282958). The following applies: HepG2 PPRE cis-element reporter, Attagene transcription factor profiling; actives raise or lower the signal. In outline:
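HepG2 cells are transiently transfected with multiplexed cis-promoter reporter units to report endogenous PPAR activity. After 24 h dosing, reporter mRNA is read by RT-PCR and capillary electrophoresis. Fitting is bidirectional against DMSO.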

Test [4] can be described thus: ATG_RORE_CIS: Attagene CIS-FACTORIAL HepG2 Assay for human RAR-related Orphan Receptor Element (RORE) (AID 2282959). The following applies: HepG2 Attagene cis-factorial RORE reporter, mRNA; actives raise or lower the signal. In outline:
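HepG2 cells carrying transiently transfected cis-regulated reporter units; RORE-driven reporter mRNA quantified 24 h post-dosing by RT-PCR, 6-FAM primer extension, HpaI digestion and capillary electrophoresis. Bidirectional fit versus DMSO.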

The nature of test [5]: ATG_Sox_CIS: Attagene CIS-FACTORIAL HepG2 Assay for human SRY-box transcription factor (SOX) (AID 2282960). The following applies: HepG2 Attagene cis-factorial SOX reporter, mRNA; actives raise or lower the signal. The essentials: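 HepG2 cells transiently transfected with multiple cis-regulated reporter units, then dosed for 24 h. Reporter mRNA quantified by RT-PCR, fluorescent labelling, HpaI digestion and capillary electrophoresis; bidirectional fit versus DMSO.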

For test [6], the target named is Transcription factor Sp1 (Homo sapiens) (UniProt P08047). The test can be described thus: ATG_Sp1_CIS: Attagene CIS-FACTORIAL HepG2 Assay for human Specificity Protein 1 (Sp1) (AID 2282961). Conditions: HepG2 Sp1 cis-reporter transcription, actives raise or lower the signal. In outline:
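HepG2 cells transiently transfected with multiplexed cis-regulated reporter constructs, chemical exposure 24 h. Reporter mRNA quantified by RT-PCR with capillary electrophoresis; bidirectional fit relative to DMSO.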

Test [7] is described as follows: ATG_SREBP_CIS: Attagene CIS-FACTORIAL HepG2 Assay for human Sterol Regulatory Element Binding (SREBP) (AID 2282962). The following applies: HepG2 Attagene cis-factorial SREBP reporter, mRNA; actives raise or lower the signal. The essentials:
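HepG2 cells transiently transfected with multiplexed cis-promoter reporter units sensing endogenous transcription factors; reporter mRNA measured 24 h after dosing by RT-PCR, 6-FAM labeling, HpaI digestion and capillary electrophoresis. Bidirectional fit versus DMSO.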

Test [8] deals with Signal transducer and activator of transcription 3 (Homo sapiens) (UniProt P40763). The test can be described thus: ATG_STAT3_CIS: Attagene CIS-FACTORIAL HepG2 Assay for human Signal Transducer and Activator of Transcription 3 (STAT3) (AID 2282963). The following applies: HepG2, Attagene cis-factorial STAT3 reporter transcription; actives raise or lower the signal. The essentials: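 Endogenous STAT3-responsive cis-element activity was read in transiently transfected HepG2 cells after 24 h treatment. Reporter transcripts were quantified via RT-PCR and capillary electrophoresis, with DMSO as negative control and bidirectional curve fitting.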
Signal transducer and activator of transcription 3 (Homo sapiens), sequence (P40763 whole entry, looked up): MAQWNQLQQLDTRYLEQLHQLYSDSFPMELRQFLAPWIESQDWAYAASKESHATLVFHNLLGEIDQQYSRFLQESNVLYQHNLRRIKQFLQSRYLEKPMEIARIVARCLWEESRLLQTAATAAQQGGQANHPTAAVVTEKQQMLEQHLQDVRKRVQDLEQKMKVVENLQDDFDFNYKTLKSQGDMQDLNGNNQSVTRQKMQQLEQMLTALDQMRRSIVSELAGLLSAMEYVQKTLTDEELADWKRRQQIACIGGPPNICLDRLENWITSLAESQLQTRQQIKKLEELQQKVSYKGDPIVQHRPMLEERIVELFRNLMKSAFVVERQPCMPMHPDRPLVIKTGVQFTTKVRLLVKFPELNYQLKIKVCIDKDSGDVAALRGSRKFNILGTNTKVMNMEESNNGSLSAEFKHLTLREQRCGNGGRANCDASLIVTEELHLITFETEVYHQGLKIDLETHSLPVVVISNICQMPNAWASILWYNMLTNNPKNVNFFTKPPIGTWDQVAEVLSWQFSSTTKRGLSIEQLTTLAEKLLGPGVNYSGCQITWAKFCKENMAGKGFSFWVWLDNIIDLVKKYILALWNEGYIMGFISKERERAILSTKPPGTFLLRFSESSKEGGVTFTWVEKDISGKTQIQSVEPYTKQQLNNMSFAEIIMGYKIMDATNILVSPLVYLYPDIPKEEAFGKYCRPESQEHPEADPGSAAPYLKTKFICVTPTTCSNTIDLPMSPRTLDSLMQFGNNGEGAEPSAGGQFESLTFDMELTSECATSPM

The nature of test [9]: ATG_TA_CIS: Attagene CIS-FACTORIAL HepG2 Assay for human TA Basal Promoter (AID 2282964). The following applies: HepG2 Attagene CIS-factorial TA basal promoter reporter; actives raise or lower the signal. In outline: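 Fluorescence from labelled RT-PCR reporter fragments, separated by capillary electrophoresis, gives the signal. Cells: HepG2 transiently carrying multiple reporter units, 24 h chemical dosing. Gain or loss relative to DMSO.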

Test [10] can be described thus: ATG_TCF_b_cat_CIS: Attagene CIS-FACTORIAL HepG2 Assay for human T-Cell-Factor with beta-catenin (TCF/b-cat) (AID 2282965). Conditions: HepG2 TCF/beta-catenin cis-reporter transcription, actives raise or lower the signal. In outline: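 Endogenous TCF/LEF activity read as reporter transcript level via RT-PCR and capillary electrophoresis fluorescence in transfected HepG2, 24 h exposure; gain or loss of signal fitted against DMSO controls.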

Test [11] is described as follows: ATG_TAL_CIS: Attagene CIS-FACTORIAL HepG2 Assay for human TAL Basal Promoter (AID 2282966).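 Further: background control endpoint measuring basal TAL promoter reporter mRNA not a specific factor.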 Conditions: HepG2 Attagene cis-factorial TAL promoter reporter; actives raise or lower the signal. The essentials: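 Fluorescence of labelled reporter cDNA fragments, resolved by capillary electrophoresis, gave the readout. Human HepG2 liver cells carried transiently transfected cis-element reporter units and were treated for 24 hours; activity was fitted bidirectionally against DMSO.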

Test [12] in a line: ATG_TGFb_CIS: Attagene CIS-FACTORIAL HepG2 Assay for human Transforming Growth Factor (TGF) (AID 2282967). The following applies: HepG2 Attagene CIS TGFb reporter, mRNA transcription; actives raise or lower the signal. In outline: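 Bidirectional fitting relative to DMSO gave the endpoint. Underlying data: reporter mRNA from HepG2 cells carrying transiently transfected cis-regulated reporter constructs, harvested 24 h after dosing and analyzed by RT-PCR and capillary electrophoresis.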

Test [13] is described as follows: ATG_VDRE_CIS: Attagene CIS-FACTORIAL HepG2 Assay for human Vitamin D Receptor Element (VDRE) (AID 2282968). Conditions: HepG2 VDRE cis-reporter transcription, actives raise or lower the signal. In outline:
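Reporter mRNA induction, quantified by capillary electrophoresis of fluorescently labelled RT-PCR products, was read 24 h after dosing HepG2 cells carrying transiently transfected cis-regulated reporter units; gain or loss relative to DMSO.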

The target in test [14] is Nuclear receptor subfamily 1 group I member 3 (Homo sapiens) (UniProt Q14994). The test can be described thus: ATG_CAR_TRANS: Attagene TRANS-FACTORIAL HepG2 Assay for human Constitutive Androstane Receptor (CAR) (AID 2282969; active means hit-call score of the fitted dose curve at least 0.9, where 1 is the maximum;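 further: activators raise reporter mRNA above DMSO so AC50 marks induction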). The following applies: HepG2 Attagene TRANS-FACTORIAL CAR reporter. The essentials: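 Readout is reporter mRNA induction, quantified by fluorescent primer extension and capillary electrophoresis after RT-PCR. Cells were HepG2 transiently carrying chimeric NR-Gal4 constructs with GAL4-UAS reporters, treated for 24 h; activity scored upward from DMSO.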
Nuclear receptor subfamily 1 group I member 3 (Homo sapiens), sequence (Q14994 whole entry, looked up, the tested form may be a part): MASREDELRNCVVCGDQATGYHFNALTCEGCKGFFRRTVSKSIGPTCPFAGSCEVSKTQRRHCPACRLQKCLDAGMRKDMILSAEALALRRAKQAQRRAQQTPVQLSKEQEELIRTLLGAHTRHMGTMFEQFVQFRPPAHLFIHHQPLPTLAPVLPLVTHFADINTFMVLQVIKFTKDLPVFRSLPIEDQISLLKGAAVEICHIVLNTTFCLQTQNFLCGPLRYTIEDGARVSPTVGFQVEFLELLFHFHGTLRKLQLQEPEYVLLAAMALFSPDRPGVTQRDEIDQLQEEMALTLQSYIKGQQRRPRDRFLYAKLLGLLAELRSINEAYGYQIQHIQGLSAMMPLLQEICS

The target of test [15] is Estrogen receptor (Homo sapiens) (UniProt P03372). Briefly: ATG_ERa_TRANS: Attagene TRANS-FACTORIAL HepG2 Assay for human Estrogen Receptor alpha (ERa) (AID 2282970; active means hit-call score of the fitted dose curve at least 0.9, where 1 is the maximum). The following applies: HepG2 Attagene TRANS ERa GAL4 reporter, mRNA. In outline:
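Human liver HepG2, transient transfection of multiple GAL4-UAS reporter units; TRANS format (exogenous NR-Gal4 chimera). 24 h dosing. Readout: reporter mRNA, RT-PCR, 6-FAM primer extension, HpaI digest, capillary electrophoresis. Positive direction vs DMSO.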

The target in test [16] is X-box-binding protein 1 (Homo sapiens) (UniProt P17861). Briefly: ATG_Xbp1_CIS: Attagene CIS-FACTORIAL HepG2 Assay for human X-box Binding Protein 1 (XBP1) (AID 2282972). The following applies: HepG2 XBP1 cis-element reporter, Attagene multiplex; actives raise or lower the signal. In outline:
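HepG2 cells transiently transfected with multiple cis-element reporter units report endogenous TF activity; 24 h exposure, then reporter mRNA measured by RT-PCR, 6-FAM labelling, HpaI digestion and capillary electrophoresis. Bidirectional fitting versus DMSO.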

Test [17] can be described thus: ATG_M_19_TRANS: Attagene TRANS-FACTORIAL HepG2 Assay for M19 Transcription Factor (Internal Marker) (AID 2282974; active means hit-call score of the fitted dose curve at least 0.9, where 1 is the maximum). The following applies: HepG2 Attagene TRANS-FACTORIAL M19 internal marker reporter. In outline: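 HepG2 transiently transfected with GAL4-UAS multiplex reporter constructs, exposed 24 h; reporter RNA quantified by RT-PCR, 6-FAM labeling, HpaI digestion and capillary electrophoresis; internal background marker fitted upward versus DMSO.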

Test [18] can be described thus: ATG_PBREM_CIS: Attagene CIS-FACTORIAL HepG2 Assay for human Phenobarbital-responsive Enhancer Module (PBREM) (AID 2282955). The following applies: HepG2 PBREM cis-reporter, Attagene multiplexed transcription; actives raise or lower the signal. The essentials: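 HepG2 cells transiently transfected with multiple cis-regulated reporter units measure endogenous transcription factor activity; 24 h compound exposure. Reporter mRNA quantified by RT-PCR, fluorescent labelling, HpaI digestion and capillary electrophoresis; bidirectional fit versus DMSO.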

Test [19] concerns the target Steroid hormone receptor ERR1 (Homo sapiens) (UniProt P11474). The test can be described thus: ATG_ERRa_TRANS: Attagene TRANS-FACTORIAL HepG2 Assay for human Estrogen-Related Receptor alpha (ERRa) (AID 2282971; active means hit-call score of the fitted dose curve at least 0.9, where 1 is the maximum). Conditions: HepG2 Attagene TRANS reporter, ERRa transactivation. In outline: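 Reporter transcript induction was quantified by RT-PCR and capillary electrophoresis of FAM-labelled, HpaI-cut products after 24 h treatment of HepG2 cells carrying transiently transfected GAL4-UAS reporter units and an exogenous ERRa-Gal4 fusion; activity scored as increase over DMSO.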

The target in test [20] is Androgen receptor (Homo sapiens) (UniProt P10275). The test can be described thus: ATG_AR_TRANS: Attagene TRANS-FACTORIAL HepG2 Assay for human Androgen Receptor (AR) (AID 2282973; active means hit-call score of the fitted dose curve at least 0.9, where 1 is the maximum). The following applies: HepG2 Attagene TRANS-FACTORIAL AR reporter transcription. In outline:
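Steps: transfect HepG2 with multiple GAL4-UAS reporter transcription units (TRANS format, exogenous NR-Gal4 protein); dose 24 h; isolate RNA, reverse-transcribe, PCR-amplify, FAM-label, HpaI-digest; resolve by capillary electrophoresis. Positive direction vs DMSO.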

X-box-binding protein 1 (Homo sapiens), sequence (P17861 whole entry, looked up): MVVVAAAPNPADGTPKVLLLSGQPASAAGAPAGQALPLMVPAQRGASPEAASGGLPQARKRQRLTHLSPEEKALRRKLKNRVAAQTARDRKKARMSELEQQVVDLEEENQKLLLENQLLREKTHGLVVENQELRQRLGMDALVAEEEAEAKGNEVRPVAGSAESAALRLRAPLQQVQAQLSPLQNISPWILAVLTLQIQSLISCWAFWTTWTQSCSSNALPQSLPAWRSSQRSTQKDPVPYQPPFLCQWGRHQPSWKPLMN
Transcription factor Sp1 (Homo sapiens), sequence (P08047 whole entry, looked up): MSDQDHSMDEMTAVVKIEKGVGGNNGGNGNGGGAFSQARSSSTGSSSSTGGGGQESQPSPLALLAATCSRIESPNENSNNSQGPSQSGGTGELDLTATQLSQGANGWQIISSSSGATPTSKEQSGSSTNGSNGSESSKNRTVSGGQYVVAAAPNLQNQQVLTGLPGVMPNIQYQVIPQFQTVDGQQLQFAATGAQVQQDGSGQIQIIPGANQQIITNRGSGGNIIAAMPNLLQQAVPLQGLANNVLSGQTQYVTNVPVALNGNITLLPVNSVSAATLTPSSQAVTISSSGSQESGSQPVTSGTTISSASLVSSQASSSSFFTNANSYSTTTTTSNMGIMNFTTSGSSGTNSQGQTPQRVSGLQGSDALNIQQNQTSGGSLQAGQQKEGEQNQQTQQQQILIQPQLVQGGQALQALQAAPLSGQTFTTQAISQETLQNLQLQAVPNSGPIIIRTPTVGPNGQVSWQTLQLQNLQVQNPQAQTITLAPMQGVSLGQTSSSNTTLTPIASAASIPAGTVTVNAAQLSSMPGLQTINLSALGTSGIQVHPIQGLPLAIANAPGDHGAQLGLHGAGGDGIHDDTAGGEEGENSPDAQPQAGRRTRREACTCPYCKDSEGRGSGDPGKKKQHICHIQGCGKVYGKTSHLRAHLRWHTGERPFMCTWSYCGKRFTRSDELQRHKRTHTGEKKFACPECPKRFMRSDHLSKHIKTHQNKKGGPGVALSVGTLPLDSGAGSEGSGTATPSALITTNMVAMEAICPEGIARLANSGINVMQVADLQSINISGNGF
Estrogen receptor (Homo sapiens), sequence (P03372 whole entry, looked up, the tested form may be a part): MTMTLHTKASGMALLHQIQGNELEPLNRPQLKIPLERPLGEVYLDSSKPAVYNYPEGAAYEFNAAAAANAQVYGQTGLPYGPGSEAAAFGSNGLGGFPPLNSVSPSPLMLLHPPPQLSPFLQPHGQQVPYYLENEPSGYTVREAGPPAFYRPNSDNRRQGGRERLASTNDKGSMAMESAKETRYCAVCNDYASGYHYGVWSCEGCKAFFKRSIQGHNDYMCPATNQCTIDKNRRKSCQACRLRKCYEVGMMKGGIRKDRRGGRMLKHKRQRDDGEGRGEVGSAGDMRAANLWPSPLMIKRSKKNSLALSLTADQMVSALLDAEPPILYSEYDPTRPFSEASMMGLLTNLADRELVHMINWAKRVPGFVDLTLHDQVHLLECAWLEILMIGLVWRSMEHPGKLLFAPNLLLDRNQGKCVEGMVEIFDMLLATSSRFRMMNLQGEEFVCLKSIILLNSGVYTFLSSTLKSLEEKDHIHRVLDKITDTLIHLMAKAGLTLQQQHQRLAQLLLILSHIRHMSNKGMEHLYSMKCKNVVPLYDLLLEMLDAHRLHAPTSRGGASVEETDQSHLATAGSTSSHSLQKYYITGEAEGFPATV
Androgen receptor (Homo sapiens), sequence (P10275 whole entry, looked up, the tested form may be a part): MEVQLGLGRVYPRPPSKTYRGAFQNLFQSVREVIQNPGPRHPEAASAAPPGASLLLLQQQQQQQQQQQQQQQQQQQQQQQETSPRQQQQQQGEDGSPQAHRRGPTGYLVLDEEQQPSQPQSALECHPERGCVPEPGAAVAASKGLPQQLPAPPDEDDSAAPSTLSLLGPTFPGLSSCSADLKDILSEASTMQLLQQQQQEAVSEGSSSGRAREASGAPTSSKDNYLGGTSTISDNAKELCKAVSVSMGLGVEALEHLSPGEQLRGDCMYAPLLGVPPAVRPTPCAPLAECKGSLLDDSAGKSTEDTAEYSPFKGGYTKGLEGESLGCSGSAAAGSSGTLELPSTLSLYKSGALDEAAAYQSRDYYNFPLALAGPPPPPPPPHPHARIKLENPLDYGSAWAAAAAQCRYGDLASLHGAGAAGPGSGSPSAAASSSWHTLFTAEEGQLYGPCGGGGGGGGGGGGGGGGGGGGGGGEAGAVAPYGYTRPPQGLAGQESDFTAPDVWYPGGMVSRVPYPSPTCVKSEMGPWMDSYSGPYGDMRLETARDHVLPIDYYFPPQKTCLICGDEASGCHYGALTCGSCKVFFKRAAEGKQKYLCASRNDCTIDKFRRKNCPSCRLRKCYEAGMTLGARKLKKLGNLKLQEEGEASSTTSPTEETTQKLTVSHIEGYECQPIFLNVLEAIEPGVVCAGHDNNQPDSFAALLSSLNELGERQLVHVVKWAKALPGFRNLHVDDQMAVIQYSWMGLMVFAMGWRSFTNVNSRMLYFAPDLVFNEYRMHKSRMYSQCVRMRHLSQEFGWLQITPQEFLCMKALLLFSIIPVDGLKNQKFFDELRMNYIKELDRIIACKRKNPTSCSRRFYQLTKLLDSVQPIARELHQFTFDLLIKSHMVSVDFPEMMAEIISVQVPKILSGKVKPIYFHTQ
Steroid hormone receptor ERR1 (Homo sapiens), sequence (P11474 whole entry, looked up, the tested form may be a part): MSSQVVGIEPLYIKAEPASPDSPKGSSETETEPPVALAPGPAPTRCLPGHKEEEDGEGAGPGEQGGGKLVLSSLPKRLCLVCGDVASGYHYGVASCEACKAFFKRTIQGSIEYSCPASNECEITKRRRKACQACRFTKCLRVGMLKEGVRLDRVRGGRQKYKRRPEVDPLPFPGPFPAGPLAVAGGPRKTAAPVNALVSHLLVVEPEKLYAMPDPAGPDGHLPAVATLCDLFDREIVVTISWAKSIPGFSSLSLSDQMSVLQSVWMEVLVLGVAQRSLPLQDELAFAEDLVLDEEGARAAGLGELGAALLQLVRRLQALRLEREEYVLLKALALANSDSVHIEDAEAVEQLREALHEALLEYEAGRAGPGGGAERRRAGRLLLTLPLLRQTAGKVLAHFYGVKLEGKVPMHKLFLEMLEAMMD

Turning to `O=NN1CCCC1`, the compound was classed as inactive in test [1], in test [2], in test [3], in test [4], in test [5] and in [6]. The outcome in test [7], in test [8], in test [9], in [10], in test [11] and in test [12] was inactive. Moreover, the compound was classed as inactive in test [13], in test [14], in test [15], in [16] and in test [17].
For `Cc1ccc2c(c1N)C(=O)c1ccccc1C2=O`, the outcome in [18], in test [1], in test [3], in test [4], in [6] and in test [7] was inactive. In addition, the compound was classed as inactive in test [8], in test [9], in test [10], in test [11], in test [12] and in test [14]. Besides, the outcome in test [19], in [16] and in test [17] was inactive. Besides, the half-maximal activity concentration (AC50) in [2] is 4.09 µM (active); in [15], 4.04 µM (active).
For `CCCCN(CC)C(=O)SCCC`, the result in [18], in test [1], in [3], in test [4], in [6] and in [7] was inactive. Moreover, the call in test [8], in test [9], in [10], in test [11], in [12] and in [13] was inactive. Further, the compound was called inactive in test [14], in [16], in test [20] and in [17]. Moreover, the figures for the AC50 in test [2] and in [15] were 25.9 µM (active) and 100 µM (active), respectively.
As for `Nc1ccc([N+](=O)[O-])cc1Cl`, the result in [18], in test [1], in test [3], in [4], in test [6] and in [7] was inactive. Besides, the outcome in test [8], in test [9], in [10], in test [11], in test [12] and in [13] was inactive. For the same compound, the outcome in [15], in test [16], in test [20] and in test [17] was inactive. Besides, in test [2], the AC50 was 67.3 µM (active).
